{"source": "PubChem BioAssay (EPA / NIEHS)", "note": "Results filed as inconclusive are left out. Calls of active or inactive are those of the source. The calls were made as follows, unless noted: active = hit-call score of the fitted dose curve at least 0.9, where 1 is the maximum; inactive = score below 0.9."}
{"experiment": "CCTE_Mundy_HCI_Cortical_NOG_NeuronCount: CCTE's Neurite Outgrowth Assay in rat cortical cells for Neuron Count, Mundy Lab (AID 2284236; active = hit-call score of the fitted dose curve at least 0.9, where 1 is the maximum;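 also: neurons counted by imaging betaIII-tubulin and Hoechst stained cortical cells; cells exposed to compound for about 48 hours before fixation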)", "method_in_brief": "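Read-out: neuron number by high-content imaging of betaIII-tubulin (Alexa Fluor-488) and Hoechst-labelled rat primary cortical cells.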"}
{"smiles": "COCCc1ccc(OCC(O)CNC(C)C)cc1", "note": "(stereo not drawn)", "outcome": "inactive"}
{"smiles": "COCCOCCOCCO", "outcome": "inactive"}
{"smiles": "CN(C)CCOC(C)(c1ccccc1)c1ccccn1", "note": "(stereo not drawn)", "outcome": "inactive"}
{"smiles": "Oc1c(Cl)cc(Cl)c(Cl)c1Cc1c(O)c(Cl)cc(Cl)c1Cl", "AC50": "50 µM (active)"}
{"experiment": "CCTE_Mundy_HCI_Cortical_NOG_BPCount: CCTE's Neurite Outgrowth Assay in rat cortical cells for Branch Point Count, Mundy Lab (AID 2284237);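 as to AC50: branch points counted about two days after chemical exposure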", "method_in_brief": "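Measured 50.33 h after dosing, this morphology endpoint uses rat primary cortical cultures labelled for betaIII-tubulin. Branch points are quantified by high-content imaging, with DMSO as negative control and baseline.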"}
{"smiles": "COCCc1ccc(OCC(O)CNC(C)C)cc1", "note": "(stereo not drawn)", "outcome": "inactive"}
{"smiles": "COCCOCCOCCO", "outcome": "inactive"}
{"smiles": "CN(C)CCOC(C)(c1ccccc1)c1ccccn1", "note": "(stereo not drawn)", "outcome": "inactive"}
{"smiles": "Oc1c(Cl)cc(Cl)c(Cl)c1Cc1c(O)c(Cl)cc(Cl)c1Cl", "AC50": "10.4 µM (active)"}
